This is an account of results in the supplement of paper PMC8728848.

About 410 targets per protein were measured; listed, in parts, are those with the strongest signals and a random draw of the rest.

Holding throughout (experiment): glycan array binding signal (z-score within array); higher = stronger binding
Conditions in all cases: glycan notation: IUPAC condensed, linker removed; mutation: R343A

The target of test [1] is Fuc(a1-2)Gal(b1-3)GalNAc(b1-3)Gal(a1-4)Gal(b1-4)Glc. An outline of the steps: (§1)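 The Consortium for Functional Glycomics database supplied 3228 glycan arrays, of which those lacking an available protein sequence were dropped. The binding signal, a within-array Z-score, was averaged across arrays of the same protein sequence and across linkers. Negative scores can be read as non-binding.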

Test [2] deals with Fuc(a1-2)Gal(b1-3)GlcNAc(b1-3)Gal(b1-4)Glc. An outline of the steps: as §1
In a further test the target is Fuc(a1-2)Gal(b1-4)GlcNAc. An outline of the steps: as §1
For another test, the target named is Fuc(a1-4)GlcNAc. An outline of the steps: as §1
Another test deals with Gal(a1-3)GalNAc. In a few lines: as §1
In the next test the target is Gal(b1-3)Gal. An outline of the steps: as §1
For test [3], the target named is Gal(b1-3)GlcNAc(b1-3)Gal(b1-4)Glc. An outline of the steps:
as §1

Test [4] addresses Gal(b1-4)GalNAc(a1-3)[Fuc(a1-2)]Gal(b1-4)GlcNAc. An outline of the steps: as §1
The target of a further test is Gal(b1-4)Glc. In a few lines:
as §1

Test [5] deals with Gal3S(b1-3)[Fuc(a1-4)]GlcNAc. In a few lines: as §1
Test [6] deals with GlcNAc(b1-3)Gal(b1-4)GlcNAc(b1-3)Gal(b1-4)GlcNAc. In a few lines: as §1
For another test, the target named is Kdn(a2-3)Gal(b1-4)GlcNAc. In a few lines:
as §1

Test [7] deals with Man(a1-2)Man(a1-3)[Man(a1-2)Man(a1-6)]Man. An outline of the steps: as §1
The target of test [8] is Man(a1-2)Man(a1-3)[Man(a1-2)Man(a1-6)]Man(a1-6)[Man(a1-2)Man(a1-2)Man(a1-3)]Man. An outline of the steps: as §1
The target of test [9] is Man(a1-2)Man(a1-3)[Man(a1-2)Man(a1-6)]Man(a1-6)[Man(a1-2)Man(a1-2)Man(a1-3)]Man(b1-4)GlcNAc(b1-4)GlcNAc. In a few lines: as §1
In test [10] the target is Man(a1-2)Man(a1-3)[Man(a1-6)]Man(a1-6)[Man(a1-2)Man(a1-3)]Man(b1-4)GlcNAc(b1-4)GlcNAc. In a few lines: as §1
Test [11] concerns the target Man(a1-2)Man(a1-6)[Man(a1-3)]Man(a1-6)[Man(a1-2)Man(a1-2)Man(a1-3)]Man. In a few lines: as §1
The target in test [12] is Man(a1-3)[Man(a1-6)]Man(a1-6)[Man(a1-2)Man(a1-3)]Man(b1-4)GlcNAc(b1-4)GlcNAc. In a few lines:
as §1

The target of test [13] is Neu5Ac(a2-3)Gal(b1-4)GlcNAc(b1-3)Gal(b1-4)[Fuc(a1-3)]GlcNAc. An outline of the steps:
as §1

Test [14] deals with Neu5Gc(b2-6)Gal(b1-4)GlcNAc. An outline of the steps:
as §1

B1: Surfactant Protein D (Human); Neck + Carbohydrate Recognition Domain (NCRD) (Homo sapiens) (protein)
chain: MLLFLLSALVLLTQPLGYLEAEMKTYSHRTMPSACTLVMCSSVESGLPGRDRDGREGPRGEKGDPGLPGAAGQAGMPGQAGPVGPKGDNGSVGEPGPKGDTGPSGPPGPPGVPGPAGREGALGKQGNIGPQGKPGPKGEAGPKGEVGAPGMQGSAGARGLAGPKGERGVPGERGVPGNTGAAGSAGAMGPQGSPGARGPPGLKGDKGIPGDKGAKGESGLPDVASLRQQVEALQGQVQHLQAAFSQYKKVELFPNGQSVGEKIFKTAQFVKPFTEAQLLCTQAGGQLASPRSAAENAALQQLVVAKNEAAFLSMTDSKTEGKFTYPTGESLVYSNWAPGEPNDDGGSEDCVEIFTNGKWNDAACGEKRLVVCEF
For B1, the “glycan array binding signal (z-score)” value in [1] is -0.236; in test [2], -0.397; in the test with Fuc(a1-2)Gal(b1-4)GlcNAc, -0.207; with Fuc(a1-4)GlcNAc, -0.016; with Gal(a1-3)GalNAc it was -0.163; with Gal(b1-3)Gal, -0.274. The “glycan array binding signal (z-score)” value in test [3] was -0.279; in [4] it was -0.214; with Gal(b1-4)Glc it was -0.341; in test [5], 0.046; in test [6], -0.173; with Kdn(a2-3)Gal(b1-4)GlcNAc, -0.194. Besides, the “glycan array binding signal (z-score)” value is 9.14 in test [7]; 6.17 in [8]; -0.269 in test [9]; 9.15 in test [10]; 2.79 in test [11]; 6.5 in test [12]. In addition, the figures for the “glycan array binding signal (z-score)” value in test [13] and in test [14] were -0.226 and -0.326, respectively.
